Screening results deposited in PubChem BioAssay by several laboratories.
Shown are actives, neighbours in structure and some others; about 3.2% of the full set was active somewhere.
Dyrk1A ADPGlo = Dyrk1A (rat) kinase inhibition | Q63470 | ADP-Glo luminescence, NFATc1 peptide | inhibition, % at 12.5 µM | actives 0.43% (n = 310,000); in the data active = inhibition above about 50%;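 also: plate controls were vehicle with enzyme for no effect and no enzyme for full effect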
CDK5 p35 inh = CDK5/p35 (human) kinase inhibition; Q00535+Q15078; Recombinant CDK5/p35, ADP-Glo luminescence, 60 min; inhibition, % at 10 µM; actives 0.01% (n = 330,000); AID 488839;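 active = highest replicate inhibition of at least 50% and at least 75% of replicates reaching 50%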;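 also: plate controls were DMSO neutral control for no effect and GW8510 at 10 µM for full effect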
Rtt109 HAT inh = blocks Candida albicans Rtt109/Vps75 acetyltransferase activity; Q5AAJ8; purified Rtt109/Vps75, ThioGlo CoA-SH fluorescence, 4 h; inhibition, % at 34.9 µM; actives 0.16% (n = 330,000); AID 540336;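 active = inhibition of at least 50% in every replicate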
Target sequence (Q5AAJ8 whole entry, looked up): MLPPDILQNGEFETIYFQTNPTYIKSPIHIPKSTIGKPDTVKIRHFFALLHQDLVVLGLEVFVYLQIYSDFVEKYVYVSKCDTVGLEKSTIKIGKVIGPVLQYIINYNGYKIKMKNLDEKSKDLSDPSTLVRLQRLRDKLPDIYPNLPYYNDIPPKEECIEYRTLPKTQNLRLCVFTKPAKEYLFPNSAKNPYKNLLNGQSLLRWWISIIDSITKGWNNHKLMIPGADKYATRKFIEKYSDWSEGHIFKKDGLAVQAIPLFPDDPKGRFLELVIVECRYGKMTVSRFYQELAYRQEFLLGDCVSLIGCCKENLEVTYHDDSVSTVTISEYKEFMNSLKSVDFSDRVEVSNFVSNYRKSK
SMARCA2 act = SMARCA2 function activation, primary screen | MG213 cells, MMTV-luciferase reporter, dexamethasone, overnight | activation, % at 9.1 µM | actives 1% (n = 370,000) | AID 652017; in the data active = activation above about 7.8%;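 also: 0% = vehicle wells and 100% = reference activator wells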
dFosB act = enhances mouse delta FosB homodimer DNA binding. purified delta FosB, TAMRA-CDK5 oligo fluorescence polarization; percent of positive-control signal above neutral wells. P13346. actives 0.99% (n = 340,000). activation, % at 25 µM;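 active = mean activation above about 17%, with every replicate also reaching it, limit read from the data, passing the limit was not always enough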
Target sequence (P13346 whole entry, looked up): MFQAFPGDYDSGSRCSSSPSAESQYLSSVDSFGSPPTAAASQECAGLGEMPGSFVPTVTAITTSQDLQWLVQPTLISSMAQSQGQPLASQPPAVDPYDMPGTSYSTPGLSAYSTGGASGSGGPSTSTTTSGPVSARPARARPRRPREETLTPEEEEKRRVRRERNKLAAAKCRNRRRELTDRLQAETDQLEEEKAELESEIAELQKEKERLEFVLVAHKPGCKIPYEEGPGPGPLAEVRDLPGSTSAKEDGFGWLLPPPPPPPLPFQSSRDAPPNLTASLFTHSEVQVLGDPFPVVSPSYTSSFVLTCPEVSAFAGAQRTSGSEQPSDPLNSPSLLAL
esBAF inh = SWI/SNF esBAF complex inhibition; mouse ES cells, Bmi1-luciferase knock-in reporter, 24 h; 100% = twice the neutral-well signal; reporter increase, % at 12.5 µM; actives 2% (n = 350,000); in the data active = activation above about 40%;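 also: 0% = median of the plate's neutral control wells and 100% = double that signal; a rise in the Bmi1 reporter signal indicates esBAF inhibition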
Numbers without * were called inactive.

How did CN(C(=O)c1ccco1)c1nc(-c2ccccc2)cs1 do in these assays?
Dyrk1A ADPGlo: -2.5; CDK5 p35 inh: 1.3; Rtt109 HAT inh: -1.9; SMARCA2 act: 5.3; dFosB act: -7.4; esBAF inh: 44.2*

Results for O=C(COC(=O)Cc1ccc(S(=O)(=O)N2CCOCC2)s1)Nc1ccc([N+](=O)[O-])cc1 ?
CDK5 p35 inh: 1.2; Rtt109 HAT inh: -3.5; SMARCA2 act: 3.1; dFosB act: -13.9; esBAF inh: -2.2

Results for Cc1ccc(N2C(=O)c3ccc(N)cc3C2=O)cc1C ?
Dyrk1A ADPGlo: 2.3; CDK5 p35 inh: 1.8; Rtt109 HAT inh: -14.2; SMARCA2 act: 1.2; dFosB act: -0.5; esBAF inh: 89.5*

How did C[C@@H]1CN([C@H](C)CO)C(=O)c2cccc(NC(=O)C3CC3)c2O[C@H]1CN(C)S(=O)(=O)c1ccccc1 do in these assays?
esBAF inh: 4.4

Results for C[C@@H]1CN([C@@H](C)CO)C(=O)c2cc(NS(=O)(=O)c3ccccc3)ccc2O[C@@H](C)CCCCO[C@@H]1CN(C)C(=O)Nc1ccc2c(c1)OCO2 ?
esBAF inh: 16.1

How did O=C(C[C@H]1CC[C@H](NC(=O)Nc2ccccc2F)[C@H](CO)O1)NCc1ccccc1 do in these assays?
esBAF inh: -8.1

Results for Cc1ccc(C(=O)NCCn2cc(SCC(=O)Nc3nnc(C)s3)c3ccccc32)cc1 ?
Dyrk1A ADPGlo: 4.1; CDK5 p35 inh: 2.2; Rtt109 HAT inh: -11.1; SMARCA2 act: -2.7; dFosB act: -2.9; esBAF inh: 58.3*

What do the screens show for `CO[C@H]1CN(C)C(=O)c2ccc(NS(=O)(=O)c3ccc(C)cc3)cc2OC[C@H](C)N(C(=O)NC(C)C)C[C@H]1C`?
esBAF inh: -0.8

What do the screens show for `COc1ccccc1NC1=C(Cl)C(=O)N(C2CCCCC2)C1=O`?
Dyrk1A ADPGlo: 0.9; CDK5 p35 inh: 3.1; Rtt109 HAT inh: 51.9*; SMARCA2 act: -1.1; dFosB act: -5.9; esBAF inh: 5.6

What do the screens show for `O=C(Nc1ccccc1OC(F)F)c1cc2c(s1)CCC2`?
Dyrk1A ADPGlo: 3.1; CDK5 p35 inh: 0.5; Rtt109 HAT inh: -10.6; SMARCA2 act: 4.0; dFosB act: -11.0; esBAF inh: 44.4*

How did O=C(CSc1cccs1)Nc1ccc2ccccc2c1 do in these assays?
Dyrk1A ADPGlo: 3.9; CDK5 p35 inh: -2.2; Rtt109 HAT inh: -5.0; SMARCA2 act: 6.1; dFosB act: -4.0; esBAF inh: 59.5*

What do the screens show for `CCc1cc(C=NC2CCCCC2)c(O)s1`?
Dyrk1A ADPGlo: 8.4; CDK5 p35 inh: -1.1; Rtt109 HAT inh: 3.6; SMARCA2 act: 4.9; dFosB act: -5.1; esBAF inh: 51.2*

What do the screens show for `CCCC(=O)Nc1ccc2c(c1)C(=O)N(C)[C@H]1CC[C@@H](CC(=O)NCC3CC3)O[C@@H]1CO2`?
esBAF inh: -1.4

How did O=C(Nc1ccc(NC(=O)c2ccccc2Br)cc1)c1ccccc1 do in these assays?
Dyrk1A ADPGlo: 13.0; CDK5 p35 inh: 1.7; Rtt109 HAT inh: -4.3; SMARCA2 act: -1.2; dFosB act: 7.1; esBAF inh: 42.2*

Results for O=C(NC(=S)Nc1ccccc1)C1CCCCC1 ?
Dyrk1A ADPGlo: -2.7; CDK5 p35 inh: 0.5; Rtt109 HAT inh: -7.1; SMARCA2 act: 2.7; dFosB act: 2.7; esBAF inh: 41.1*

What do the screens show for `COc1ccc(CN(C)C[C@@H]2OCCCC[C@@H](C)Oc3ccc(N(C)C)cc3C(=O)N([C@H](C)CO)C[C@H]2C)cc1`?
esBAF inh: -4.5

How did CC1(CCOCc2ccccc2)NC(=O)NC1=O (centres undefined) do in these assays?
CDK5 p35 inh: 0.2; Rtt109 HAT inh: -2.0; SMARCA2 act: -0.7; dFosB act: -3.5; esBAF inh: -1.0

What do the screens show for `COc1cccc2sc(NNC(=O)C3=COCCO3)nc12`?
Dyrk1A ADPGlo: 4.8; CDK5 p35 inh: 0.3; Rtt109 HAT inh: -1.5; SMARCA2 act: -0.8; dFosB act: -7.2; esBAF inh: 46.5*

What do the screens show for `Cc1nnc(NC(=O)CSc2nnc3c(n2)[nH]c2ccc(Br)cc23)s1`?
Dyrk1A ADPGlo: -0.2; CDK5 p35 inh: 3.2; Rtt109 HAT inh: -2.7; SMARCA2 act: 1.0; dFosB act: 153.4*; esBAF inh: -3.4

Results for C[C@H]1CN([C@@H](C)CO)S(=O)(=O)c2ccc(C#CC3CCCC3)cc2O[C@@H]1CN(C)Cc1cccnc1 ?
esBAF inh: 4.0

How did COc1ccc(-c2nn(-c3ccccc3)cc2/C=N/N=C(N)N)cc1OC do in these assays?
Dyrk1A ADPGlo: 3.0; CDK5 p35 inh: 0.9; Rtt109 HAT inh: 1.2; SMARCA2 act: -0.3; dFosB act: 67.9*

How did Nc1ccc(OCCCc2c(N)nc(N)nc2N)cc1 do in these assays?
Dyrk1A ADPGlo: -2.8; CDK5 p35 inh: 0.9; Rtt109 HAT inh: 0.6; SMARCA2 act: -1.4; dFosB act: 21.2*; esBAF inh: -4.1

Results for Cc1c2cc[n+](CCN3CCCCC3)cc2c(C)c2c1[nH]c1ccc(O)cc12 ?
Dyrk1A ADPGlo: 26.7; CDK5 p35 inh: 7.4; Rtt109 HAT inh: -3.5; dFosB act: 89.4*

Results for C[C@H](CO)N1C[C@H](C)[C@@H](CN(C)S(C)(=O)=O)Oc2ccc(NC(=O)Nc3cccc4ccccc34)cc2C1=O ?
esBAF inh: 0.3

Results for C[C@@H]1CN([C@@H](C)CO)C(=O)c2cc(C3=CCCC3)cnc2O[C@H]1CN(C)C(=O)Cc1ccncc1 ?
esBAF inh: 0.9

Results for C[C@H](O)[C@@H]1CN2CCc3c([nH]c4cccc(-c5ccccc5)c34)[C@@H]2C[C@@H]1N(C)CC1CCCCC1 ?
SMARCA2 act: 0.9

How did O=C1NC(=O)/C(=C/c2ccccn2)S1 do in these assays?
Dyrk1A ADPGlo: 45.1; CDK5 p35 inh: 1.1; Rtt109 HAT inh: 7.7; SMARCA2 act: -1.7; dFosB act: -5.1; esBAF inh: 45.3*

What do the screens show for `CNC[C@H]1OCCCC[C@H](C)Oc2ccc(NC(=O)Nc3ccccc3)cc2C(=O)N([C@@H](C)CO)C[C@@H]1C`?
esBAF inh: 4.3

What do the screens show for `COc1ccc(C(=O)OCC(=O)c2ccc[nH]2)cc1`?
Dyrk1A ADPGlo: -0.2; CDK5 p35 inh: -1.2; Rtt109 HAT inh: 9.5; SMARCA2 act: -1.8; dFosB act: -5.4; esBAF inh: 51.3*

How did CN(C)C(=O)C[C@H]1C=C[C@@H](NC(=O)C2CC2)[C@@H](CO)O1 do in these assays?
esBAF inh: 0.0

How did CC1(C)NC(=O)N(CCCCOc2ccc3ccccc3c2Cl)C1=O do in these assays?
Dyrk1A ADPGlo: 4.8; CDK5 p35 inh: -2.7; Rtt109 HAT inh: -4.0; SMARCA2 act: -0.2; dFosB act: -7.0; esBAF inh: 52.7*
